The test can be described thus: small-molecule microarray binders of probe aNog, primary screen, biochemical, biotinylated probe, 635/667 nm fluorescence (AID 1115).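 Also: probe is biotinylated aNog protein used at 0.15 µg/mL for 1 h at 4 C; z-score combines 667 nm fluorescence of each spot with its signal to noise.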 Particulars: higher = more signal.
`COCCOC(=O)N1C(=O)[C@@]2(c3ccccc31)[C@H](C(=O)N1CCCCCCC1)[C@H]1C(=O)O[C@H](c3ccccc3)[C@H](c3ccccc3)N1[C@@H]2c1ccccc1OCCO` showed a composite z-score of 2.48.

As to `COCCn1c(C(=O)N(C)C)cc2c1C[C@H]1CN(C(=O)c3ccccc3)[C@@](Cc3ccc(F)cc3)(C(=O)OC)[C@@H]21`, the composite z-score came to 0.873.

As to `CC(C)N1C(=O)c2ccccc2[C@](C)(C(=O)NCCCN(C)C)[C@@H]1c1ccc(CO)cc1`, the composite z-score is -0.546.

`O=C1C2C=CC(C(O)c3ccc(-c4ccccc4)s3)N(Nc3ccccc3F)C2C(=O)N1c1ccccc1` (stereo not given): the composite z-score is -0.54.

The molecule `CN1C(=O)C2C(C1=O)C1C=C(c3ccc(CO)cc3)C2C(C2CC2)N1Cc1sc2ccccc2c1Cl` (stereo not given) registered a composite z-score of -0.186.

`CO[C@H]1O[C@H](CO)[C@@H](OC(=O)Nc2ccc3c(c2)OCO3)[C@H](OC(=O)Nc2ccc3c(c2)OCO3)[C@H]1OC(=O)Nc1ccc2c(c1)OCO2` yielded a composite z-score of 0.961.

`C=CC[C@]1(C(=O)NCCN2CCOCC2)N=C(c2ccc(OCCCO)cc2)O[C@H]1c1ccccc1N=[N+]=[N-]` yielded a composite z-score of 1.39.

Regarding `C=CCNC(=O)[C@@H]1[C@H]2C(=O)O[C@H](c3ccccc3)[C@H](c3ccccc3)N2[C@H](c2ccccc2OCCO)[C@@]12C(=O)N(C(=O)OCCOC)c1ccc(C#CCC(C(=O)OC)C(=O)OC)cc12`, the composite z-score is 2.79.

Molecule `CC(C)[C@H]1COC(=O)N1C(=O)[C@H]1[C@@H](c2ccccc2)N(c2ccccc2)O[C@@H]1C` had a composite z-score of 0.0373.

For `O=C1O[C@@H](c2ccccc2)[C@@H](c2ccccc2)N2[C@@H](c3ccc(O)cc3)[C@]3(C(=O)Nc4ccc(C#CCCO)cc43)[C@@H](C(=O)O)[C@H]12`, the composite z-score is 2.63.
